Bioassay records deposited in PubChem by SRMLSC.
Spn MK inh: S. pneumoniae mevalonate kinase inhibition; 0.48% of 65,000 active; purified MK, PK/LDH-coupled NADH absorbance 340 nm; AID 555; inhibition, % at 10 µM;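 active = ranked among the strongest by inhibition in the single 10 µM screen, a fixed top-ranked set picked for dose follow-up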
Abs 340nm: compounds absorbing at 340 nm | compound absorbance at 340 nm, fold over control | 65,000 tested, under 10 active | AID 708 | fold change at 10 µM;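 active = at 10 µM dose, initial 340 nm absorbance at least 2 fold that of control wells; inactive = change under 2 fold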;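 also: initial absorbance extrapolated from kinetic A340 decline of NADH oxidation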
NADH coupling: inhibition of NAD/NADH coupling enzymes, library profiling | 0.02% of 65,000 active | AID 774 | IC50, µM (doses to about 10 µM), for inactives: at the highest dose inhibition | coupled PK/LDH NADH assays, four targets;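 active = single-dose screening hits from any of four coupled enzyme assays that gave an IC50 when retested across doses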;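 also: the DPM-DC format reads NADH fluorescence rather than 340 nm absorbance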
Spn DPM-DC inh: S. pneumoniae DPM-DC inhibition. purified DPM-DC, PK/LDH coupled NADH fluorescence. calls only at 10 µM. 0.49% of 65,000 active. AID 556;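 active = the 320 compounds with the highest percent inhibition in the single-dose primary screen, excluding strongly autofluorescent ones, cut at about 32% in these data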;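 also: kinetic rate of NADH fluorescence loss reporting ADP formed by the decarboxylase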
Fluor 339 460: intrinsic fluorescence of library compounds, ex339/em460 – biochemical, MLSMR library, data from DPM-DC assay, artefact control, profiling panel. compound autofluorescence, ex339/em460 nm, NADH buffer; stronger effect = higher value; 1 = no-compound wells, NADH background. fluorescence fold increase at 10 µM. 5.5% of 65,000 active;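 active = at 10 µM, mean starting fluorescence two-fold or more over control wells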;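 also: signal is the first read of a kinetic run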
Spn PMK inh: inhibitors of Streptococcus pneumoniae phosphomevalonate kinase | purified PMK, PK/LDH-coupled NADH absorbance 340 nm | inhibition, % at 10 µM | 0.49% of 65,000 active;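 active = top-ranked compounds by inhibition in the single 10 µM screen, taking a fixed number of the strongest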;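 also: 0% = full reaction with DMSO carrier and 100% = background rate without enzyme reaction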
The depositor's hits bear a star; i = inactive; x = not tested or not shown; + = active, no number. A selection: hits, their analogues and other compounds. The true share with any hit is near 6.8%.

SMILES	Spn MK inh	Abs 340nm	NADH coupling	Spn DPM-DC inh	Fluor 339 460	Spn PMK inh
CS(=O)(=O)Nc1ccccc1C(=O)NC1CC2CCC1C2 (centres undefined)	8.0	1.05	8.0%	x	3.79*	8.0
O=C(Nc1ccc(N2CCOCC2)cc1)c1ccc2nc(-c3ccco3)c(-c3ccco3)nc2c1	10.0	1.05	6.0%	i	1.04	5.0
CCN(CCO)Cc1cc(=O)oc2c(C)c(C)ccc12	4.0	1.08	1.0%	i	1.18	0.0
CCOC(=O)c1c(C)n(C)c2ccc(OC)c(NS(=O)(=O)c3ccc(Cl)s3)c12	3.0	1.06	27.0%	i	1.14	78.0*
Cc1ccc(S(=O)(=O)NCCC(=O)NCCN2CCCCCC2)cc1	0.0	1.02	4.0%	i	1.08	12.0
COC(=O)c1[nH]c2cc(OC)ccc2c1NC(=O)CCN1CCN(Cc2ccc3c(c2)OCO3)CC1	5.0	1.05	4.0%	i	1.35	6.0
COc1ccc(C(C)=O)cc1COC(=O)c1cccc(N(C)C)c1	2.0	0.98	7.0%	i	2.14*	11.0
COc1cc(C(=O)OCC(=O)Nc2ccc3c(c2)OC(F)(F)O3)ccc1OCc1c(C)noc1C	9.0	1.01	3.0%	i	1.04	0.0
O=C(NCc1ccc2c(c1)OCO2)c1c[nH]c2ccc(S(=O)(=O)N3CCOCC3)cc2c1=O	2.0	1.05	10.0%	i	2.04*	17.0
CCN(CC)c1ccc(NC(=O)CSc2nnc(N)s2)cc1C	5.0	1.02	4.0%	i	1.06	8.0
Cc1cccc(C)c1N1CCN(S(=O)(=O)c2ccc(F)cc2)CC1	5.0	1.08	5.0%	i	1.1	10.0
O=C(Cc1coc(-c2ccc(F)cc2)n1)N1CCOCC1	0.0	1	11.0%	i	1.01	32.0*
Cc1ccc(-c2nc3nc4ccccc4nc3n2Cc2ccco2)cc1	10.0	1.13	12.0%	i	2*	13.0
COc1ccc2c(c1)CCc1c(C(=O)Nc3ccn(Cc4ccc(C)cc4)n3)noc1-2	0.0	1.04	4.0%	i	1.17	13.0
Nc1nc2c(c3c1c(=O)oc1ccccc13)CCCCC2	4.0	1.08	8.0%	x	2.21*	12.0
CCC(C)c1ccc(O)c(NC(=O)c2ncn[nH]2)c1 (centres undefined)	13.0	1.06	13.0%	i	1.09	15.0
CN1CCc2c(n(CC(O)CN3C(=O)c4ccccc4S3(=O)=O)c3ccccc23)C1=O (centres undefined)	5.0	1.03	2.0%	i	1.08	0.0
O=C1c2ccccc2NC2CCCCC12 (centres undefined)	7.0	1.06	2.0%	i	1.12	0.0
CCCCn1c2nc3ccccc3nc2c2c(=O)n(CCC)cnc21	7.0	1.13	9.0%	x	3.86*	11.0
Cc1ccc(S(=O)(=O)c2c(N)n(CCN3CCOCC3)c3nc4ccccc4nc23)cc1C	8.0	1.09	12.0%	x	4.93*	16.0
CCCCC(=O)Nc1ccc2oc(-c3cccnc3)nc2c1	6.0	1.04	7.0%	x	3.93*	8.0
COc1cccc(OC)c1C(=O)N1CCN(Cc2ccccc2C)CC1	48.0*	1.04	17.0%	i	0.85	0.0
CCc1cc2c(=O)c(-c3nc4ccccc4n3C)c(C(C)C)oc2c(CN2CCN(C)CC2)c1O	6.0	1.12	13.0%	x	2.23*	19.0
CCc1ccc(C2C3=C(CC(C)(C)CC3=O)Nc3c2c(=O)[nH]c2nc(C)nn32)cc1 (centres undefined)	0.0	1.08	0.0%	x	3.42*	0.0
O=C(Nc1ccc2oc(-c3cccnc3)nc2c1)c1cc2ccccc2o1	4.0	1.08	2.0%	x	2.07*	0.0
SMILES	Spn MK inh	Abs 340nm	NADH coupling	Spn DPM-DC inh	Fluor 339 460	Spn PMK inh
COc1ccc2c(C)cc(=O)oc2c1C	7.0	1.07	8.0%	x	2.09*	9.0
COc1nc(-c2ccc(C)cc2)ccc1-c1noc(-c2cccnc2)n1	0.0	1.04	8.0%	x	3.5*	15.0
Cc1ccc(-n2nc3c(c2NC(=O)c2c(-c4ccccc4Cl)noc2C)CS(=O)(=O)C3)c(C)c1	1.0	1	9.0%	i	1.08	25.0*
Cc1ccc(-c2cc(C(=O)Nc3cc(C)on3)c3ccccc3n2)c(C)c1	1.0	1.03	1.0%	i	1.18	3.0
O=C(O)c1cc(-c2cccs2)nc2cc3c(cc12)OCCO3	11.0	1.11	6.0%	x	2.15*	0.0
CN1C(=O)CSc2ccc(NC(=O)NCc3ccco3)cc21	12.0	1.03	5.0%	i	1.03	0.0
CC(=O)N=c1c(C#N)cc2c(=O)n3cccc(C)c3nc2n1CC(C)C	13.0	1.02	15.0%	x	3.86*	16.0
COc1ccc2c(c1)c(C(O)CN1CCN(Cc3ccc4c(c3)OCO4)CC1)c(C)n2C (centres undefined)	11.0	1.03	6.0%	i	1.2	6.0
COC(=O)c1cc(Br)c(=O)n(Cc2ccco2)c1	6.0	1	3.0%	i	1.05	0.0
CCOC(=O)c1c2n(c3c(NCc4ccccc4)ncnc13)CCCC2	2.0	1.02	2.0%	i	1.11	5.0
CC(=O)OCCn1c(Br)nc2c1c(=O)[nH]c(=O)n2C	2.0	1.06	2.0%	i	1.17	4.0
COc1cccc(CNC(=O)Cn2cccc2)c1	6.0	0.98	4.0%	i	1.04	7.0
CSc1nc2nc(-c3ccccc3)cc(C(F)(F)F)n2n1	2.0	1.17	3.0%	x	3.83*	3.0
O=C1CN(C(=O)CSc2nncn2-c2ccccc2)c2ccccc2N1	2.0	1	5.0%	i	1.07	12.0
CCC(=O)N1CCN(c2ccc(Cl)cc2NC(=O)Cc2ccccc2)CC1	13.0	1.05	10.0%	i	1.09	10.0
CCN(CC)c1nc(N2CCOCC2)c(C#N)c2c1CN(C)CC2	17.0	1.1	6.0%	i	1.12	2.0
Nc1nc(-c2cccnc2)nn1S(=O)(=O)c1ccccc1	5.0	1.06	2.0%	i	1.09	1.0
Cc1csc2nc(CNC(=O)CCC(=O)O)cn12	6.0	1.04	4.0%	i	1.07	6.0
O=C(CN1CCOCC1)Nc1c2c(nc3ccccc13)N(Cc1ccccc1)CC2	8.0	1.06	10.0%	x	3.71*	12.0
CCOc1ccc(-c2nc(-c3ccccc3)no2)cc1OCC	4.0	1.03	3.0%	i	1.13	5.0
